These results are taken from the supplement of paper PMC8975748.

The structures appear in SMILES notation. Structures can show the parent of a compound that is named as a salt.

One test has as its system Saccharomyces cerevisiae BY4741 SeMeCo community. The test can be described thus: z-score of subpopulation abundance vs DMSO median, subpopulation auxotrophic for LM; higher = larger share of this subpopulation than in DMSO controls. As to conditions: 10 µM; 24 h; SM minimal medium; subpopulation (auxotrophy): LM. The procedure, abridged: (§1)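 Automated confocal microscopy of paraformaldehyde-fixed cells was used to follow a Saccharomyces cerevisiae BY4741 community carrying four plasmids, each restoring one auxotrophy and encoding a distinct fluorescent protein. The community was pre-grown overnight to OD600 1.0, diluted to 0.3, and added at 70 µl to 384-well plates acoustically predosed with library drugs (10 µM final) for 24 h of growth in minimal SM medium. Single-auxotroph fluorescent strains set thresholds and autofluorescence correction, and each subpopulation's abundance was scored as a z-score against the vehicle-well median.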
For `C[C@]12CCC3=C4CCC(=O)C=C4CC[C@H]3[C@@H]1CC[C@@]2(O)CC#N` [Dienogest], the “z-score of subpopulation abundance” value is -0.44.
With `C[N+]1(C)CCC(OC(=O)C(O)(c2ccccc2)C2CCCC2)C1` (stereo unspecified) [Glycopyrrolate], the “z-score of subpopulation abundance” value is -0.6.
Turning to `NCC[C@H](O)C(=O)N[C@@H]1C[C@H](N)[C@@H](O[C@H]2O[C@H](CN)[C@@H](O)[C@H](O)[C@H]2O)[C@H](O)[C@H]1O[C@H]1O[C@H](CO)[C@@H](O)[C@H](N)[C@H]1O` [Amikacin disulfate], the “z-score of subpopulation abundance” value was -0.17.
Still for that read-out and setting: the value for `CN1C2CCCC1CC(NC(=O)c1nn(C)c3ccccc13)C2` (stereo unspecified) [Granisetron] was -0.49; that for `CCCCCNC(=N)N/N=C/c1c[nH]c2ccc(OC)cc12` [Tegaserod Maleate] was 1.85; that for `COc1ccc2cc3[n+](cc2c1OC)CCc1cc2c(cc1-3)OCO2` [Berberine Sulfate] was -0.28.
Take `CS(=O)(=O)Nc1ccc([N+](=O)[O-])cc1Oc1ccccc1` [Nimesulide]: the “z-score of subpopulation abundance” value was 0.74.
For `COc1cc(O)c(C(=O)Nc2nc(C(=O)NCCN(C(C)C)C(C)C)cs2)cc1OC` [Acotiamide hydrochloride], the “z-score of subpopulation abundance” value was -0.2.
Consider `C[C@H]1c2cccc(O)c2C(O)=C2C(=O)[C@]3(O)C(O)=C(C(N)=O)C(=O)[C@@H](N(C)C)[C@@H]3[C@@H](O)[C@@H]21` [Doxycycline monohydrate], for which the “z-score of subpopulation abundance” value was found to be 0.
Still for that read-out and setting: the same measure for `COC(=O)C1=C(C)NC(C)=C(C(=O)OC(C)(C)CN(C)CCC(c2ccccc2)c2ccccc2)C1c1cccc([N+](=O)[O-])c1` (stereo unspecified) [Lercanidipine hydrochloride]: 1.89.
As to `CC(c1cc2ccccc2s1)N(O)C(N)=O` (stereo unspecified) [Zileuton], the “z-score of subpopulation abundance” value was determined as 0.16.
Turning to `O=c1ccn(C2CC(O)C(CO)O2)c(=O)[nH]1` (stereo unspecified) [2-deoxyuridine], the “z-score of subpopulation abundance” value came out at 0.89.
Turning to `Nc1nc2[nH]cc(CCc3ccc(C(=O)N[C@@H](CCC(=O)O)C(=O)O)cc3)c2c(=O)[nH]1` [Pemetrexed Disodium Hydrate], the “z-score of subpopulation abundance” value was -3.99.

A further test shares this test system. The experiment in a line: z-score of subpopulation abundance vs DMSO median, subpopulation auxotrophic for HM; higher = larger share of this subpopulation than in DMSO controls. As to conditions: 10 µM; 24 h; SM minimal medium; subpopulation (auxotrophy): HM. The procedure, abridged:
as §1
Take `C[C@]12CCC3=C4CCC(=O)C=C4CC[C@H]3[C@@H]1CC[C@@]2(O)CC#N` [Dienogest]: the “z-score of subpopulation abundance” value is -0.11.
Consider `C[N+]1(C)CCC(OC(=O)C(O)(c2ccccc2)C2CCCC2)C1` (stereo unspecified) [Glycopyrrolate], for which the “z-score of subpopulation abundance” value is -0.21.
In the case of `CN1C2CCCC1CC(NC(=O)c1nn(C)c3ccccc13)C2` (stereo unspecified) [Granisetron], the “z-score of subpopulation abundance” value was determined as 0.6.
Same read-out and setting: the value for `COc1ccc2cc3[n+](cc2c1OC)CCc1cc2c(cc1-3)OCO2` [Berberine Sulfate] was 0.24; that for `CS(=O)(=O)Nc1ccc([N+](=O)[O-])cc1Oc1ccccc1` [Nimesulide] was 0.64; that for `COc1cc(O)c(C(=O)Nc2nc(C(=O)NCCN(C(C)C)C(C)C)cs2)cc1OC` [Acotiamide hydrochloride] was 0.26.
`C[C@H]1c2cccc(O)c2C(O)=C2C(=O)[C@]3(O)C(O)=C(C(N)=O)C(=O)[C@@H](N(C)C)[C@@H]3[C@@H](O)[C@@H]21` [Doxycycline monohydrate]: the “z-score of subpopulation abundance” value was -1.15.
`COC(=O)C1=C(C)NC(C)=C(C(=O)OC(C)(C)CN(C)CCC(c2ccccc2)c2ccccc2)C1c1cccc([N+](=O)[O-])c1` (stereo unspecified) [Lercanidipine hydrochloride]: the “z-score of subpopulation abundance” value stood at 2.19.
Regarding `CC(c1cc2ccccc2s1)N(O)C(N)=O` (stereo unspecified) [Zileuton], the “z-score of subpopulation abundance” value was -0.32.
For the compound `O=c1ccn(C2CC(O)C(CO)O2)c(=O)[nH]1` (stereo unspecified) [2-deoxyuridine], the “z-score of subpopulation abundance” value turned out to be 0.04.
Regarding `Nc1nc2[nH]cc(CCc3ccc(C(=O)N[C@@H](CCC(=O)O)C(=O)O)cc3)c2c(=O)[nH]1` [Pemetrexed Disodium Hydrate], the “z-score of subpopulation abundance” value was -4.93.

For the next test the test system is unchanged. The experiment in a line: z-score of subpopulation abundance vs DMSO median, subpopulation auxotrophic for HU; higher = larger share of this subpopulation than in DMSO controls. As to conditions: 10 µM; 24 h; SM minimal medium; subpopulation (auxotrophy): HU. In a few lines:
as §1
Turning to `C[C@]12CCC3=C4CCC(=O)C=C4CC[C@H]3[C@@H]1CC[C@@]2(O)CC#N` [Dienogest], the “z-score of subpopulation abundance” value was -0.02.
`C[N+]1(C)CCC(OC(=O)C(O)(c2ccccc2)C2CCCC2)C1` (stereo unspecified) [Glycopyrrolate]: the “z-score of subpopulation abundance” value came to 0.57.
For `NCC[C@H](O)C(=O)N[C@@H]1C[C@H](N)[C@@H](O[C@H]2O[C@H](CN)[C@@H](O)[C@H](O)[C@H]2O)[C@H](O)[C@H]1O[C@H]1O[C@H](CO)[C@@H](O)[C@H](N)[C@H]1O` [Amikacin disulfate], the “z-score of subpopulation abundance” value was -0.01.
Regarding `CN1C2CCCC1CC(NC(=O)c1nn(C)c3ccccc13)C2` (stereo unspecified) [Granisetron], the “z-score of subpopulation abundance” value is -0.71.
In the case of `COc1ccc2cc3[n+](cc2c1OC)CCc1cc2c(cc1-3)OCO2` [Berberine Sulfate], the “z-score of subpopulation abundance” value turned out to be 0.8.
On the same count and under the same terms, the same measure for `CS(=O)(=O)Nc1ccc([N+](=O)[O-])cc1Oc1ccccc1` [Nimesulide]: -0.2; for `COc1cc(O)c(C(=O)Nc2nc(C(=O)NCCN(C(C)C)C(C)C)cs2)cc1OC` [Acotiamide hydrochloride]: 0.71.
For the compound `C[C@H]1c2cccc(O)c2C(O)=C2C(=O)[C@]3(O)C(O)=C(C(N)=O)C(=O)[C@@H](N(C)C)[C@@H]3[C@@H](O)[C@@H]21` [Doxycycline monohydrate], the “z-score of subpopulation abundance” value is -1.42.
Same read-out and setting: the value for `COC(=O)C1=C(C)NC(C)=C(C(=O)OC(C)(C)CN(C)CCC(c2ccccc2)c2ccccc2)C1c1cccc([N+](=O)[O-])c1` (stereo unspecified) [Lercanidipine hydrochloride] was -0.84.
For the compound `CC(c1cc2ccccc2s1)N(O)C(N)=O` (stereo unspecified) [Zileuton], the “z-score of subpopulation abundance” value is -0.39.
As to `O=c1ccn(C2CC(O)C(CO)O2)c(=O)[nH]1` (stereo unspecified) [2-deoxyuridine], the “z-score of subpopulation abundance” value is -1.08.
Consider `Nc1nc2[nH]cc(CCc3ccc(C(=O)N[C@@H](CCC(=O)O)C(=O)O)cc3)c2c(=O)[nH]1` [Pemetrexed Disodium Hydrate], for which the “z-score of subpopulation abundance” value was found to be 1.99.
